Molecules are shown by their SMILES. “And” between values parts separate entries of the source, which are not always exact repeats. Equal entries are not always repeated. Inconclusive results are not listed. Entries that show only a call come without a potency. Where a structure was tested more than once in an assay, its records may differ in their call. The source made the active and inactive calls. Calls follow the shape of the full dose curve.
Potency is read from the fitted curve at half-maximal effect.

This test in a line: p53 small molecule agonists, cell-based qHTS assay with human liver microsomes: qHTS cell viability counter screen (AID 1963579). Also: nearly all actives have a fitted effect of over 45% in size. Particulars: p53RE-bla HCT-116 viability, ATP luminescence, 16 h, HLM; series mostly up to 66 µM; activity change, negative = cytotoxicity: at the top concentration. The source says: National Center for Advancing Translational Sciences [NCATS]
Division of Preclinical Innovation [DPI]
U.S. Environmental Protection Agency [EPA]
National Institutes of Environmental Health Sciences [NIEHS]
National Toxicology Program [NTP]
U.S. Food and Drug Administration [FDA]
p53, a tumor suppressor protein, is activated following cellular insult, including DNA damage and other cellular stresses. The activation of p53 regulates cell fate by inducing DNA repair, cell cycle arrest, apoptosis, or cellular senescence. The activation of p53, therefore, is a good indicator of DNA damage and other cellular stresses. […] The activation of the reporter gene under culture conditions can be detected by fluorescence intensity. This cell line was used to screen the Tox21 10K compound library in the condition of presence of human liver microsomes and to identify agonists that activate the p53 signaling pathway after in vitro metabolic activation (Ooka et al., Archive of Toxicology 96:1975-1987, 2022).
Tox21 Assay Protocol Summary:
The p53RE-bla cells were dispensed at 4,000cells/3ul/well in 1536-well black-clear bottom plates. After the assay plates were incubated at 37 C, 5% CO2 incubator for 5 hours, 23 nL of compounds dissolved in DMSO, positive controls or DMSO only was transferred to the assay plate. Following compound addition, 3 uL of human liver microsomes (XenoTech, Kansas City, KS) at final concentration of 0.5 mg/mL and 1uL of B-Nicotinamide adenine dinucleotide 2'-phosphate (NADPH) at final concentration of 0.5 mg/mL were transferred to the assay plate. The plates were incubated at 37 C for 16 hours. 1 uL of LiveBLAzer detection mixture was added to each well and the plates were incubated at room temperature in the dark for 2 h. Fluorescence intensity at 460 and 530 nm emission and 405 nm excitation were measured by an Envision plate reader. For cell viability readout that measures cytotoxicity, 4 ul/well of CellTiter-Glo reagent was added into the assay plates using a Flying Reagent Dispenser. After 30 min incubation at room temperature, the luminescence intensity in the plates was measured using a ViewLux plate reader.
On the technique in general: qHTS replaces the single test concentration by a dilution series.
As for `CC1(C)[C@@H](O[C@H]2O[C@H](C(=O)O)[C@@H](O)[C@H](O)[C@H]2O[C@@H]2O[C@H](C(=O)O)[C@@H](O)[C@H](O)[C@H]2O)CC[C@]2(C)[C@H]3C(=O)C=C4[C@@H]5C[C@@](C)(C(=O)O)CC[C@]5(C)CC[C@@]4(C)[C@]3(C)CC[C@@H]12`, the Potency entry was “inactive”.

As to `CCCCCC1=CCCC1=O`, the Potency entry was “inactive”.

Consider `OCCOCCOCCO`, for which the Potency result was “inactive”.

As to `CN(C)c1nc(N(C)C)nc(N(C)C)n1`, the Potency result was “inactive”.

`Oc1c(Cl)cc(Cl)c(Cl)c1Cc1c(O)c(Cl)cc(Cl)c1Cl`: the Potency was 36.3 µM (active) and inactive.

On to `O=C(O)c1ccc2c(c1)C(=O)OC2=O`, for which the Potency entry was “inactive”.

As to `Cc1cccc(C)c1O`, the Potency entry is “inactive”.

For `CC(C)CC(=O)CC(C)C`, the Potency entry was “inactive”.

For `Cc1ccc([N+](=O)[O-])cc1N`, the Potency result is “inactive”.

In the case of `CCOCCO`, the Potency entry is “inactive”.

`Cc1cc(C(C)(C)C)c(O)c(C(C)(C)C)c1`: the Potency entry was “inactive”.

Regarding `OC(CCl)CCl`, the “activity change, negative = cytotoxicity” value is -7.54% (inactive).

On to `COc1ccc([C@@H]2CC(=O)c3c(O)cc(O[C@@H]4O[C@H](CO[C@@H]5O[C@@H](C)[C@H](O)[C@@H](O)[C@H]5O)[C@@H](O)[C@H](O)[C@H]4O)cc3O2)cc1OC`, for which the Potency entry is “inactive”.

In the case of `OCc1cccc(Oc2ccccc2)c1`, the Potency entry was “inactive”.

As for `CCCCCCCCCCCCOC(=O)c1cc(O)c(O)c(O)c1`, the Potency is 45.8 µM (active).

Turning to `CCCCCCCCCCC(CO)CCCCCCCC` (stereo not given), the Potency result is “inactive”.

In the case of `C[C@](N)(Cc1ccc(O)c(O)c1)C(=O)O`, the Potency result was “inactive”.

Consider `OCCOCCOCCOCCO`, for which the Potency entry is “inactive”.

For `CCCCCCCCCCC=CC1CC(=O)OC1=O` (stereo not given), the Potency entry was “inactive”.

For the compound `Cc1cccc2n[nH]nc12`, the Potency entry is “inactive”.

As for `NC(=NCCCCCCN=C(N)/N=C(\N)Nc1ccc(Cl)cc1)/N=C(\N)Nc1ccc(Cl)cc1`, the Potency is 40.4 µM (active) and 28.7 µM (active) and inactive.

Regarding `CCCCCCCC/C=C\CCCCCCCC(=O)O`, the Potency entry was “inactive”.

With `C=Cc1ccc(C)cc1`, the Potency entry is “inactive”.

For the compound `Nc1nc2ncc(CNc3ccc(C(=O)N[C@@H](CCC(=O)O)C(=O)O)cc3)nc2c(=O)[nH]1`, the “activity change, negative = cytotoxicity” value was 13.7% (inactive).

Regarding `Cc1ccc(C(C)C)cc1`, the Potency entry was “inactive”.

As for `CCOC(=O)C(C)(C)Oc1ccc(Cl)cc1`, the Potency result was “inactive”.

Consider `CC1(C)C(=O)N(Cl)C(=O)N1Cl`, for which the Potency entry is “inactive”.

For the compound `Cc1ccc([N+](=O)[O-])cc1S(=O)(=O)O`, the Potency result is “inactive”.

As to `CCC(C)OC(=O)c1ccc(O)cc1` (stereo not given), the Potency result is “inactive”.

On to `COc1ccc2[nH]cc(CCNC(C)=O)c2c1`, for which the Potency entry was “inactive”.

Consider `c1ccc(Nc2ccccc2)cc1`, for which the Potency result was “inactive”.

Take `CN(C)Cc1cc(CN(C)C)c(O)c(CN(C)C)c1`: the Potency entry is “inactive”.

With `C/C=C(C)/C=C/C=C(C)C`, the Potency entry is “inactive”.

`CC(C)NCC(O)c1ccc(O)c(O)c1` (stereo not given): the Potency result was “inactive”.

In the case of `Cc1ccnc2c1NC(=O)c1cccnc1N2C1CC1`, the Potency entry was “inactive”.

For `NC(=O)OCC(COC(N)=O)c1ccccc1`, the Potency entry was “inactive”.

Turning to `Cc1ccccc1C(OCCN(C)C)c1ccccc1` (stereo not given), the Potency result was “inactive”.

With `OCc1cccnc1`, the Potency entry is “inactive”.

Regarding `CCCCNS(=O)(=O)c1ccccc1`, the Potency entry is “inactive”.

Regarding `CC1(C)CC(N)CC(C)(CN)C1` (stereo not given), the Potency entry was “inactive”.

These data come from PubChem BioAssay (Tox21).
